JMJD2A Tudor inh: qHTS Assay for Inhibitors of JMJD2A-Tudor Domain. 4.4% of 390,000 active. Lysine-specific demethylase 4A (Homo sapiens), O75164. AlphaScreen JMJD2A-Tudor / H3K4me3 peptide binding. Potency, µM (series often up to 114 µM), actives largely listed as inhibitors; note: nearly all actives have a fitted effect of over 50% in size
Target sequence (O75164 whole entry, looked up, the tested form may be a part): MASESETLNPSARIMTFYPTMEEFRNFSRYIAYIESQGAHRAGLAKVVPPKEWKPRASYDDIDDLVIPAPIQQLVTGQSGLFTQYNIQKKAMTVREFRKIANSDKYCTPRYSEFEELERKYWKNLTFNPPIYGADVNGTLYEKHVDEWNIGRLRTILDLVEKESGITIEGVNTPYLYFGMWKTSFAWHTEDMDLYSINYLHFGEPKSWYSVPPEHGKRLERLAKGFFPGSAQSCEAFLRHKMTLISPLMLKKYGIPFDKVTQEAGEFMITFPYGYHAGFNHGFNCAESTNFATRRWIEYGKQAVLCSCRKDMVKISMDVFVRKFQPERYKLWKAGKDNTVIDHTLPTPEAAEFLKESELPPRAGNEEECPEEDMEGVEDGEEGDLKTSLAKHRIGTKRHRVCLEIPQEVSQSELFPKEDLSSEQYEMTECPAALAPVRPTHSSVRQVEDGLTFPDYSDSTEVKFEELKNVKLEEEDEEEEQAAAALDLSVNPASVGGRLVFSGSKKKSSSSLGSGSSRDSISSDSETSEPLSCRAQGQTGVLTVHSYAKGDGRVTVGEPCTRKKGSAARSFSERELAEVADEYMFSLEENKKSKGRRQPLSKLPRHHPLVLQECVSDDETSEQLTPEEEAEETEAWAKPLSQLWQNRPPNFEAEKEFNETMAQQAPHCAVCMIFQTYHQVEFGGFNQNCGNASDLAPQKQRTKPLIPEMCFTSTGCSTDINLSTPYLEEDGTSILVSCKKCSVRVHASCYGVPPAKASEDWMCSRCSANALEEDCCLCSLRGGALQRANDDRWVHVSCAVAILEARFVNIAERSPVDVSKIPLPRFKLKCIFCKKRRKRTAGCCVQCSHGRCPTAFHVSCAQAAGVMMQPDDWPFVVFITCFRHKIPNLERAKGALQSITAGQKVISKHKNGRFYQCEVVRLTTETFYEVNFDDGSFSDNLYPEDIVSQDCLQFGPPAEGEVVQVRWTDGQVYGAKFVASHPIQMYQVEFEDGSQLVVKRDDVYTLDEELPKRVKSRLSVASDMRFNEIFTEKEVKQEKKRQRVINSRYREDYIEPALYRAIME
G9a inh: qHTS Assay for Inhibitors of Histone Lysine Methyltransferase G9a; 8.8% of 350,000 active; Potency, µM (series often up to 102 µM), hits mostly inhibitors; G9a H3K9 monomethylation, AlphaScreen, 2 h; note: nearly all actives have a fitted effect of over 75% in size
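Chemiluminescent proximity detection of H3K9 monomethylation, read after 10 min bead incubation in the dark. Reaction: 20 nM G9a, 500 nM biotin-H3K9 peptide, 20 uM SAM cofactor, 2 h, room temperature, following 15 min enzyme-compound preincubation.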
HP1b binding inh: HTS for Inhibitors of HP1-beta Chromodomain Interactions with Methylated Histone Tails | Potency, µM (series often up to 114 µM), most hits filed as inhibitors | AlphaScreen HP1-beta / biotin-H3K9me3 peptide binding | AID 540317, 2011 | Chromobox protein homolog 1 (Homo sapiens), P83916 | 0.56% of 390,000 active; note: nearly all actives have a fitted effect of over 70% in size
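HP1-beta protein (50 nM final) preincubated 30 min at room temperature with biotinylated H3(1-18)K9me3 peptide (50 nM) in PBS pH 7.4, 0.01% Tween-20, then compound added for 30 min. AlphaScreen streptavidin donor/nickel chelate acceptor beads (10 ug/mL final), 30 min dark, luminescence read.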
PLK1 PBD inh: qHTS for Inhibitors of PLK1-PDB (polo-like kinase 1 - polo-box domain): Primary Screen; Serine/threonine-protein kinase PLK1 (Homo sapiens), P53350; 2.8% of 360,000 active; Plk1 PBD binding of FITC phosphopeptide, fluorescence polarization; Potency, µM, most hits filed as inhibitors; AID 720504, 2013; note: series mostly up to about 57 µM; nearly all actives have a fitted effect of over 65% in size
BAZ2B inh: qHTS Assay for Inhibitors of BAZ2B. 4.4% of 360,000 active. AlphaScreen BAZ2B-H3K14Ac peptide displacement. Potency, µM (titrated, usually from 114 µM), actives largely listed as inhibitors. AID 504333, 2011. Bromodomain adjacent to zinc finger domain protein 2B (Homo sapiens), Q9UIF8; note: nearly all actives have a fitted effect of over 60% in size
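AlphaScreen displacement of biotin-H3(5-23)K14Ac peptide (50 nM final) from BAZ2B (50 nM final) in PBS pH 7.4, 0.01% Tween-20; complex preformed 30 min RT, then compounds (top 110 uM) 30 min RT, beads 20 min dark.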
ALOX12 inh: Primary qHTS assay for inhibitors of human arachidonate 12S-lipoxygenase (ALOX12): Round 2. Polyunsaturated fatty acid lipoxygenase ALOX12 (Homo sapiens), P18054. purified 12hLO, xylenol orange hydroperoxide absorbance. Potency, µM (top dose mostly 108 µM), hits mostly inhibitors. 1.1% of 580,000 active. AID 1671190, 2021
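Purified human 12hLO (150 nM final) in 25 mM Hepes, 0.01% Triton X-100, pH 7.0 was preincubated 15 min at room temperature with compound. Then 40 uM arachidonic acid was added, 30 min. Hydroperoxide was read by Fe-XO absorbance ratio 573/405 nm.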
Each line names hits and unclear results; the compound was inactive in the other large screens. An excerpt weighted towards active compounds, which were near 9% of everything screened. Calls come from the whole dose curve; as a rule, active = well fitted curve in the direction sought with a large enough effect; inconclusive = small, poorly fitted or top-dose-only effect, or another doubt; inactive = no such curve, though single readings can be large; an effect the other way counts as inactive or inconclusive.

COc1ccc(CCn2nc(C)c([N+](=O)[O-])c2C)cc1	none
CCc1cc2c(=O)n(Cc3ccco3)c(SCC(=O)NC3CCS(=O)(=O)C3)nc2s1 (configuration not stated)	G9a inh 50µM, ALOX12 inh inconclusive
CCOC(=O)c1c(C)[nH]c(N=Nc2ccc(OC)cc2)c1C	JMJD2A Tudor inh 56µM, G9a inh 28µM, HP1b binding inh inconclusive, BAZ2B inh 40µM, ALOX12 inh inconclusive
Cc1ccc(CN2CCSc3ccc(C(=O)NCCc4ccccc4)cc32)cc1	none (no result: PLK1 PBD inh)
CCOc1cc(/C=N\NC(=O)OC(C)(C)C)ccc1OC(=O)c1ccco1	JMJD2A Tudor inh 20µM, PLK1 PBD inh 21µM, ALOX12 inh inconclusive (no result: BAZ2B inh)
CCc1ccccc1N1CC(c2nc3ccccc3n2Cc2cccc(C)c2)CC1=O (configuration not stated)	G9a inh 1µM (no result: PLK1 PBD inh)
CCNc1nc(NCC)nc(N(C)N)n1	JMJD2A Tudor inh 28µM, BAZ2B inh 25µM
COc1cc(CCC(=O)Oc2ccc(C(C)=O)cc2)cc(OC)c1OC	G9a inh 70.8µM
CC(=O)c1cccc(NC(=O)/C(=C\c2cccnc2)NC(=O)c2ccccc2)c1	ALOX12 inh inconclusive
O=C(O)Cn1cc(CN2CCOCC2)c2ccccc21	G9a inh inconclusive, ALOX12 inh inconclusive
Fc1cccc(NC(=S)NNc2c3ccccc3nc3ccccc23)c1	JMJD2A Tudor inh inconclusive, G9a inh 16µM, HP1b binding inh inconclusive, BAZ2B inh 7.1µM, ALOX12 inh 40µM
CCC(O)CNC(=O)c1cnn(-c2ncc3c(n2)-c2ccc(OC)cc2CC3)c1C1CC1 (configuration not stated)	none (no result: JMJD2A Tudor inh, G9a inh, HP1b binding inh, PLK1 PBD inh, BAZ2B inh)
CC(=O)c1ccc(-n2nnnc2SCC(=O)NC2CCCCC2)cc1	G9a inh 35µM, PLK1 PBD inh inconclusive
Cn1c(=O)c2c(nc(N3CCCC3)n2C)n(C)c1=O	none
O=C(Nc1ccc2c(c1)OCCO2)Nc1ccc2c(c1)OCO2	none
Cc1nc(NC(=O)CN2CCN(c3ccccc3F)CC2)sc1C(=O)N(C)C	none
Nc1nc(=S)c2n[nH]nc2[nH]1	JMJD2A Tudor inh 18µM (no result: G9a inh, PLK1 PBD inh, BAZ2B inh, ALOX12 inh)
COc1ccc2c(c1)nc(SCC(=O)C(C)(C)C)n2C	JMJD2A Tudor inh inconclusive, G9a inh inconclusive
O=C(Cc1nn[nH]n1)NCc1ccccc1Cl	BAZ2B inh 50µM
c1ccc2c(c1)CC/C2=N/Nc1nc2ccccc2[nH]1	BAZ2B inh inconclusive, ALOX12 inh inconclusive
CCN1CCCC1CNC(=O)c1ccc(Sc2ccccc2Cl)c([N+](=O)[O-])c1 (configuration not stated)	JMJD2A Tudor inh inconclusive, BAZ2B inh 28µM, ALOX12 inh inconclusive
CCc1cccc(NC(=O)c2ccc3c(c2)N(C)C2CCCCCN2C3=O)c1 (configuration not stated)	none (no result: JMJD2A Tudor inh, G9a inh, HP1b binding inh, PLK1 PBD inh, BAZ2B inh)
O=C(Cn1nc(-c2ccccc2F)ccc1=O)N1CCC(Cc2ccccc2)CC1	none (no result: JMJD2A Tudor inh, G9a inh, HP1b binding inh, PLK1 PBD inh, BAZ2B inh)
Cc1ccc(-c2nnn(CC(=O)N(CC(=O)NC3CCCC3)c3ccccc3F)n2)o1	G9a inh inconclusive
COc1ccccc1NC(=O)CC1CCCN(c2cnn(CC3CC3)c(=O)c2)C1 (configuration not stated)	none (no result: JMJD2A Tudor inh, G9a inh, HP1b binding inh, PLK1 PBD inh, BAZ2B inh)
Cc1ccc(-n2c(Cc3cccn3C)nnc2SCC(=O)Nc2ccc3c(c2)OCO3)cc1	JMJD2A Tudor inh 45µM, G9a inh inconclusive, HP1b binding inh inconclusive, BAZ2B inh 45µM
COc1cccc(OCC(O)CN2CCN(c3ccccn3)CC2)c1 (configuration not stated)	G9a inh 45µM
COc1ccc(C2Cn3cnc(C(=O)N4CCC(C(=O)Nc5ccc(F)cc5)CC4)c3CO2)cc1 (configuration not stated)	none (no result: JMJD2A Tudor inh, G9a inh, HP1b binding inh, PLK1 PBD inh, BAZ2B inh)
N=c1sccn1CC(=O)Nc1ccc(SC(F)F)cc1	G9a inh 50µM, PLK1 PBD inh 24µM, ALOX12 inh inconclusive
Cc1nnc(SCC(=O)Nc2sc3c(c2C#N)CCC(C)C3)n1Cc1ccccc1 (configuration not stated)	ALOX12 inh 20µM (no result: JMJD2A Tudor inh, G9a inh, HP1b binding inh, PLK1 PBD inh, BAZ2B inh)
COc1ccc(CCNC(=O)CCNC(=O)N2CC(=O)Nc3ccccc32)cc1	JMJD2A Tudor inh inconclusive, PLK1 PBD inh 21µM
Cc1cc(C)nc(SCC(=O)N/N=C/c2cccc([N+](=O)[O-])c2)n1	JMJD2A Tudor inh 39.8µM, PLK1 PBD inh 21.2µM
O=C(CCc1ccccc1)Nc1nnc(-c2ccccn2)o1	JMJD2A Tudor inh 20µM, G9a inh inconclusive, BAZ2B inh 50µM
CCOC(=O)c1c(N)sc(C(=O)Nc2ccccc2F)c1C	none
Cc1ccc(-n2c(=S)[nH]c3c(oc4ccccc43)c2=O)cc1	G9a inh inconclusive
Cc1ccc(S(=O)(=O)NNC(=O)c2sccc2-n2cccc2)cc1	JMJD2A Tudor inh inconclusive, BAZ2B inh inconclusive, ALOX12 inh 31.6µM
CCc1nnc(NC(=O)CSCc2cc(=O)n3nc(C)sc3n2)s1	JMJD2A Tudor inh 18µM, PLK1 PBD inh 3.4µM
CCN(CC)CCN1C(=O)C(=O)/C(=C(/O)c2c(C)[nH]c(C(=O)OC)c2C)C1c1ccc(OC)cc1 (configuration not stated)	G9a inh 79.4µM, ALOX12 inh inconclusive
Cc1ccc(NC(=O)CSc2nnc(/N=C/N(C)C)s2)cc1	PLK1 PBD inh inconclusive
CC(C)C(=O)Nc1nc2ccc(S(C)(=O)=O)cc2s1	none (no result: G9a inh)
